# ELG1 repair inh = blocks ELG1-dependent DNA repair in HEK293T cells | HEK293T ELG1-luciferase reporter, luminescence, 16 h; DNA damage induced by 5-fluorouridine | Potency, µM (series often up to 46.1 µM), inactives show at the top dose activity change, negative = inhibition, usual class: inhibitors | 2.3% of 330,000 active | AID 504467; further: on the % scale 0 is the no-effect control and ±100 the full control effect; nearly all actives have a fitted effect of over 55% in size
#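 Luminescence from the luciferase reporter, measured 30 min after ONE-Glo reagent at room temperature, was the read-out. Beforehand, 2,000 cells per well were exposed for 16 hr at 37 °C to 5-fluorouridine together with compound or vehicle.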
# SW480 rereplic = DNA re-replication induction in SW480 cells | SW480 DNA re-replication, Hoechst DNA content imaging, 48 h | 1.8% of 340,000 active | Potency, µM (top dose mostly 46.1 µM), for the others: top-dose re-replication activation, hits mostly activators; further: % of control where 0% means no effect; nearly all actives have a fitted effect of over 55% in size
#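 Hoechst fluorescence of nuclei (405 nm excitation, 500-530 nm emission) measured by plate-scanning imager after 48 hr compound exposure at 37 C; re-replication scored as increased number of nuclei with elevated intensity.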
# KB-V1 MDR tox = KB-V1 MDR subline cytotoxicity | KB-V1 MDR cells viability, CellTiter-Glo, 72 h | Potency, µM (titrated, usually from 46.1 µM), usual class: cytotoxic | 3.4% of 400,000 active; further: on the % scale 0 is the no-effect control and ±100 the full control effect; nearly all actives have a fitted effect of over 60% in size
#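 Potencies derive from concentration-effect curves fitted to normalized luminescence (CellTiter-Glo) of KB-V1 cells treated for 72 h at 37 degrees C in phenol-red-free DMEM containing 10% FBS.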
# KB-3-1 cytotox = kills parental KB-3-1 adenocarcinoma cells | Potency, µM (top dose mostly 46.1 µM), actives largely listed as cytotoxic | KB-3-1 viability, CellTiter-Glo ATP luminescence, 72 h | AID 1347075 | 1.4% of 400,000 active; further: on the % scale 0 is the no-effect control and ±100 the full control effect; nearly all actives have a fitted effect of over 60% in size
#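 Cells are dispensed, compounds pinned in, plates held at 37 °C for 72 h, then CellTiter-Glo is added and luminescence read after 10 minutes. Cell line: parental KB-3-1 in phenol-red-free DMEM, 10% FBS.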
# MCF10A rereplic = inducers of DNA re-replication in MCF 10A breast cells. AID 624296. Potency, µM (titrated, usually from 46.1 µM), for the others: at the top dose activity, positive = re-replication, hits mostly activators. MCF 10A DNA re-replication, Hoechst nuclear intensity, 48 h. 2.9% of 350,000 active; further: % of control where 0% means no effect; nearly all actives have a fitted effect of over 50% in size
# * hit, by the source's call; i = inactive; ? = inconclusive; nt = no result shown. Compounds with a hit are over-represented: about 8.2% of the library has one in this group of screens. The call rests on the fitted dose curve; in most records, active means well fitted curve in the direction sought with a large enough effect; inconclusive means small, poorly fitted or top-dose-only effect, or another doubt; inactive means no such curve, though single readings can be large; an effect the other way counts as inactive or inconclusive. Potency means the concentration at half of the fitted maximal effect.
SMILES,ELG1 repair inh,SW480 rereplic,KB-V1 MDR tox,KB-3-1 cytotox,MCF10A rereplic
O=C(O)COc1ccc2oc3c(c2c1)CCCC3,-4.0%,-24.8%,i,i,2.06µM*
N#C/C(=N\Nc1ccccc1)C(N)=S,?,-0.8%,i,i,-30.8%
CCOC(=O)c1ccc(N2CC(O)=C(c3nc4ccccc4c(=O)[nH]3)C2=N)cc1,-3.4%,1.3%,i,i,20.6µM*
O=c1cc2nc(-c3ccccc3)nc(SCc3cccc(Br)c3)n2[nH]1,nt,nt,i,i,nt
CCOc1cc(/C=C2\SC(=N)N(c3nccs3)C2=O)ccc1OCCN1CCOCC1,?,?,7.31µM*,i,8.0%
COc1ccccc1NS(=O)(=O)c1cc(NC(=O)CNC(=O)c2cc(C)cc(C)c2)ccc1C,?,?,18.4µM*,i,6.3%
COc1ccc(NC(=O)c2ccc(F)cc2)cc1S(=O)(=O)Nc1cc(C)ccc1Br,?,?,4.61µM*,?,14.6µM*
C=CCNC1=C(Cl)C(=O)c2ccccc2C1=O,10.4%,?,?,?,?
COc1ccc(CNc2ccc(C)c(C)c2)cc1,?,-4.2%,i,i,7.9%
COc1ccc(-n2c(=O)c3ccccc3n(CC(=O)c3ccccc3)c2=O)cc1OC,-4.7%,17.8%,i,i,0.4%
Cc1cc(C)n(C(C)Sc2ccccc2)n1 (stereo unspecified),2.8%,-58.7%,i,i,-25.9%
Cc1ccc2c(c1)CCCN2C(=O)CCc1nc2ccccc2c(=O)[nH]1,?,8.91µM*,?,?,?
O=[N+]([O-])c1ccc(-c2nc(-c3cccs3)c(-c3cccs3)[nH]2)cc1,20.6µM*,?,?,?,?
Cc1ccc(-c2cnc3ccccc3n2)cc1C,?,-7.9%,i,i,18.4µM*
COc1ccc(CCNCC(O)COc2cccc(Br)c2)cc1 (stereo unspecified),-29.2%,?,i,i,?
O=C(Nc1ccc(Cl)cn1)c1cccc2c(Br)cccc12,?,?,i,11.6µM*,?
Cn1c(=O)c2c(nc(NCCO)n2CCCc2ccccc2)n(C)c1=O,20.6µM*,12.5%,i,i,0.7%
Nc1nc(N2CCN(C(=O)c3ccco3)CC2)nc2ccccc12,?,-0.8%,i,i,2.6%
CCn1ccnc1CN(C)C(=O)c1ccc(OC2CCN(CCc3ccccc3)CC2)cc1,2.4%,-5.5%,i,i,?
COc1ccc(CCN2C(=O)C(Oc3ccccc3C)C2c2ccc3c(c2)OCO3)cc1 (stereo unspecified),16.4µM*,3.7%,10.3µM*,i,?
CCN(CC)C(=O)c1ccc2nc(-c3ccccc3)c(-c3ccccc3)nc2c1,?,0.6%,4.11µM*,?,8.4%
CCOc1cc(N2CCOCC2)c(OCC)cc1NC(=O)CSc1ncccc1C(=O)O,10.1%,-3.8%,i,i,-13.2%
COc1ccc(C(=O)OCC(=O)Nc2sccc2C(N)=O)cc1[N+](=O)[O-],-5.5%,5.8%,i,i,-3.7%
COc1ccc(NC(=O)Nc2cccc(-c3cn4cccnc4n3)c2)cc1,nt,nt,i,i,nt
N#C/C(=C\c1c(N2CCCCC2)nc2ccccn2c1=O)C(=O)NCc1ccco1,?,6.6%,2.91µM*,?,-33.2%
SMILES,ELG1 repair inh,SW480 rereplic,KB-V1 MDR tox,KB-3-1 cytotox,MCF10A rereplic
Cn1cnnc1SCc1ccc(C(=O)N=Nc2c(O)n(Cc3ccc(Cl)cc3)c3ccccc23)cc1,9.2µM*,?,?,?,?
COc1cccc(CCNC(=O)c2c(O)nc3cc(C)ccn3c2=O)c1,nt,nt,i,i,nt
O=C(c1ccc(Cl)cc1)c1oc2ccccc2c1CS(=O)(=O)c1ccccc1,?,-1.6%,6.51µM*,i,?
Cc1cccc(N2CCN(C(=O)c3ccc(CS(=O)Cc4ccc(Cl)cc4)o3)CC2)c1C (stereo unspecified),?,-2.4%,i,i,?
O=C(NCCNCCO)c1c(O)c2cccc3c2n(c1=O)CCC3,6.51µM*,-3.2%,i,i,8.7%
CC(=O)Nc1ccc(S(=O)(=O)N2CCC(C(=O)c3ccc(F)cc3)CC2)cc1,-16.8%,2.2%,i,i,9.2%
CCOC(=O)C1(S(=O)(=O)c2ccc(Cl)cc2)CCN(Cc2ccc(Cl)cc2)CC1,-15.7%,?,8.2µM*,?,19.8%
COc1cc2ncnc(N(C)Cc3cccs3)c2cc1-c1ccc2c(c1)OCO2,nt,nt,i,i,nt
NNC(=O)COc1ccc2oc3c(c2c1)CCCC3,-5.1%,-3.8%,i,i,?
COCCNC(=O)c1ccccc1NC(=O)Cc1ccccc1,8.7%,2.0%,i,i,22.1%
Cc1ccc(N(CC(=O)NCC2CCCO2)S(=O)(=O)c2ccc(Cl)cc2)cc1C (stereo unspecified),-0.7%,-7.4%,i,i,1.0%
OCCNc1nc(SCc2ccccc2)nc2sc3c(c12)CCC3,25.1%,-10.3%,7.31µM*,i,?
CC(NC(=O)c1cccs1)C1CCCO1 (stereo unspecified),-3.6%,?,i,i,-5.9%
COc1cccc(C(=O)CSc2nnc(-c3cc(OC)c(OC)c(OC)c3)o2)c1,20.6µM*,-6.9%,i,i,0.5%
CCOCc1c(C(=O)OCC(=O)NCc2ccc(F)cc2)oc2ccccc12,8.0%,-0.5%,i,i,6.8%
CCc1cc(SC#N)cc(C)c1NC(=O)CCl,?,23.1µM*,i,?,16.4µM*
COc1ccc(OC)c2[nH]c(=O)c(CCNC(=O)COc3ccccc3)cc12,-28.5%,-6.0%,9.2µM*,i,-2.4%
OC(Cc1ccc2ccccc2n1)c1c(Cl)cccc1Cl (stereo unspecified),nt,nt,i,i,nt
COc1ccnc(Oc2ccccc2)c1C(=O)N/C=N/OCc1ccc(F)cc1Cl,18.4µM*,-1.6%,i,?,?
COc1ccc(NC(=O)c2cc(F)c(F)cc2Cl)cc1Cl,?,7.0%,i,i,-5.6%
Cc1cc(NC(=O)CCS(=O)(=O)c2nc(-c3ccccc3)cc(C(F)(F)F)n2)no1,?,?,i,?,5.17µM*
Cc1ccc(NC(=O)CN(C)CC(=O)Nc2sc3c(c2C(N)=O)CCC3)cc1,?,-0.5%,i,i,6.1%
CCOC(=O)C1CCN(C(=O)c2nn(-c3ccc(C)cc3)c(=O)c3c2c2ccccc2n3C)CC1,nt,nt,i,i,nt
CCN(CC)c1ccc2c(C)c(Cl)c(=O)oc2c1,?,?,i,i,4.11µM*

# Source: PubChem BioAssay
